Unmarked numbers belong to inactive results.
Tested on: Meloidogyne hapla J2
Experiment: proportion of mobile M. hapla J2 relative to DMSO control (fraction of DMSO control); higher = more viable, less nematicidal, active = 0.7 or less
Details: 60 µM; 5 days; temperature: 20 °C
Outline: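 Sealed 96-well plates, each well holding around 25 M. hapla J2 in distilled water with compound pinned to 60 µM final (0.6% v/v DMSO), were shaken at 200 rpm for 5 days at 20 °C. Then 2 µL of 1 M NaOH was added to each well. Microscope-scored mobility was normalised to the mean of DMSO-only wells from the same plate. Eight such wells were on each plate, and the two biological replicates were averaged.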

Row | Compound | proportion of mobile M. hapla J2
1 | CCOc1nc(-c2ccccc2)ccc1-c1noc(-c2cccc(C)c2)n1 | 0.805
2 | Clc1cccc(-c2nc(-c3ccncc3)no2)c1 | 0.634 (active)
3 | Cc1c(C(=O)CSc2nnc(-c3ccccc3)o2)c2ccccc2n1C | 0.957
4 | COc1ccccc1-c1nc(-c2ccc(Cl)cc2Cl)no1 | 1
5 | COc1ccccc1-c1nc(-c2ccc(C)cc2)no1 | 1.01
6 | CCN(C(=O)CSc1nnc(-c2ccncc2)o1)c1ccccc1 | 0.965
7 | Cc1ccc(OCc2nc(-c3ccncc3)no2)cc1C | 1.03
8 | c1ccc(-c2noc(-c3cccs3)n2)cc1 [tioxazafen] | 0.937
9 | O=C(Nc1cccc(-c2noc(-c3cccnc3)n2)c1)c1cccs1 | 0.999
10 | COc1ccc(-c2noc(COc3ccc(C)cc3Br)n2)cc1 | 1.01
11 | O=C(CSc1nnc(-c2ccco2)o1)Nc1ccccc1F | 0.933
12 | Brc1ccc(-c2noc(-c3cccs3)n2)o1 | 0.7 (active)
13 | COc1ccccc1CC(=O)Nc1ccc(-c2noc(-c3ccccc3C)n2)cc1 | 0.743
14 | Brc1ccc(-c2noc(-c3ccco3)n2)cc1 | 1.01
15 | Cc1ccccc1-c1noc(-c2ccc(F)cc2)n1 | 0.909
16 | Cc1ccc(OCc2nc(-c3ccc(Cl)cc3)no2)cc1C | 1.05
17 | Cc1ccc(-c2noc(-c3cccc(Br)c3)n2)cc1 | 1.04
18 | Clc1cc(Cl)c(OCc2nc(-c3ccncc3)no2)cc1Cl | 0.713
19 | Cc1ccc(OCc2nc(-c3ccc(Br)o3)no2)cc1C | 1
